Screening data deposited in PubChem by National Center for Advancing Translational Sciences (NCATS).
Compounds with a hit are over-represented: about 2.4% of the library has one in this group of screens.
WRN inhibitor = qHTS for Inhibitors of WRN Helicase; 360,000 compounds, 0.46% hits; AID 651768, 2012; WRN helicase unwinding, fluorescent forked duplex, kinetic; Potency, µM (titrated, usually from 114 µM), usual class: inhibitors; Bifunctional 3'-5' exonuclease/ATP-dependent helicase WRN (Homo sapiens), Q14191; further: nearly all actives have a fitted effect of over 55% in size
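Kinetic fluorescence helicase assay: unwinding of a quenched forked DNA duplex (100 nM final) with 2 mM ATP final raises red fluorescence (525/598 nm). Compounds sat 15 min at room temperature with 20 nM WRN beforehand.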
POLB inh = qHTS Assay for Inhibitors of DNA Polymerase Beta. P06746. Pol beta primer extension/strand displacement, fluorescence kinetic. Potency, µM (titrated, usually from 114 µM), hits mostly inhibitors. 340,000 compounds, 1.3% hits. AID 485314, 2010
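Reaction started by 50 nM substrate onto compound-treated Pol beta (10 nM, 15 min preincubation, room temperature); plates read at 0 min and 10 min. Normalized concentration-effect data fitted by four-parameter Hill equation.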
FEN1 inh = qHTS Assay for the Inhibitors of Human Flap endonuclease 1 (FEN1); 390,000 compounds, 0.35% hits; P39748; Recombinant FEN1 flap cleavage, fluorescence, 15 min; Potency, µM (series often up to 114 µM), usual class: inhibitors; AID 588795, 2011; further: nearly all actives have a fitted effect of over 65% in size
Target sequence (P39748 whole entry, looked up): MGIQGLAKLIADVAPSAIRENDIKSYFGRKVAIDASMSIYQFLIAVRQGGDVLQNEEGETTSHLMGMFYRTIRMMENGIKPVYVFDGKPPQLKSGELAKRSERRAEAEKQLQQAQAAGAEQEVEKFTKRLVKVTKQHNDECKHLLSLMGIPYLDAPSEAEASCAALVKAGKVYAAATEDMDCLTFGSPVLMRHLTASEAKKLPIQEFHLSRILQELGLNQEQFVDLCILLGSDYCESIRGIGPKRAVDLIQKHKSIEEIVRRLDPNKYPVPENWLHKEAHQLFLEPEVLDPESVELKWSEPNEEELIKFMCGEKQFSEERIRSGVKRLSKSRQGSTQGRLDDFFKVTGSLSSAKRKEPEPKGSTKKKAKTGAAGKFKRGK
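Steps: FEN1 (10 nM) dispensed; compound added by pin tool; 15 min at room temperature; substrate added to 50 nM final; reads at 0 min and 15 min; data normalized and fitted (four-parameter Hill).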
POLK inh = qHTS for Inhibitors of Polymerase Kappa; DNA polymerase kappa (Homo sapiens), Q9UBT6; purified Pol kappa, fluorescent DNA synthesis assay, 10 min; Potency, µM (doses to about 107 µM), hits mostly inhibitors; 400,000 compounds, 0.53% hits; AID 588579, 2011
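Inhibition of 10 nM Pol kappa is measured by a fluorescent read-out at 0 and 10 min following addition of 50 nM substrate (final), with a 15-min room-temperature compound preincubation.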
POLH inh = qHTS for Inhibitors of Polymerase Eta; recombinant Pol eta, fluorescent DNA replication assay; Potency, µM (doses to about 114 µM), usual class: inhibitors; 390,000 compounds, 1.2% hits; DNA polymerase eta (Homo sapiens), Q9Y253
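Pol eta at 10 nM preincubated with compounds 15 min at room temperature; reaction started with fluorescent substrate (50 nM final) and read kinetically at 0 and 10 min.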
Pol iota inh = qHTS for Inhibitors of Polymerase Iota; Pol iota fluorescent replication assay, 10 min; Potency, µM (series often up to 115 µM), most hits filed as inhibitors; 390,000 compounds, 1% hits; AID 588590, 2011
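Fluorescent replication assay read twice, at 0 min and 10 min after adding 50 nM (final) substrate. Enzyme (10 nM) and compounds were first incubated 15 min at room temperature; enzyme-free buffer wells were negative controls.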
Each line names hits and unclear results; the compound was inactive in the other large screens; ! = not active in a repeat. The call rests on the fitted dose curve; in most records, active means well fitted curve in the direction sought with a large enough effect; inconclusive means small, poorly fitted or top-dose-only effect, or another doubt; inactive means no such curve, though single readings can be large; an effect the other way counts as inactive or inconclusive.

O=C(N/N=C/c1ccccc1Cl)c1nc2ccc([N+](=O)[O-])cc2c(=O)[nH]1	Pol iota inh 10µM
CC1=NN(c2ccccc2)C(=O)C1N=Nc1ccc(N)cc1 (configuration not stated)	POLB inh 22.4µM, Pol iota inh inconclusive
NC1C(N)C(N)C1N (configuration not stated)	none (no result: WRN inhibitor, POLB inh, POLH inh)
COc1ccc(S(=O)(=O)NC(C)C(=O)NCc2ccncc2)cc1OC (configuration not stated)	Pol iota inh 89.1µM
COc1ccc(Cl)cc1NC(=O)c1c(NCc2cccnc2)sc2c1CCC(C)C2 (configuration not stated)	POLB inh inconclusive, Pol iota inh inconclusive (no result: WRN inhibitor)
CCN1CCc2c(sc(NC(=S)NC(=O)c3cccc(F)c3)c2C(N)=O)C1	none (no result: WRN inhibitor, POLB inh, POLH inh)
CCOc1ccc(CNS(=O)(=O)c2ccc3[nH]c(=O)ccc3c2)cc1	none (no result: WRN inhibitor)
COc1ccc(CCNC(=O)CCCn2nc(C)c3sc4ccccc4c3c2=O)cc1OC	POLB inh 35.5µM, FEN1 inh 44.7µM (no result: WRN inhibitor)
Cc1c2ccccc2cc[n+]1CCCS(=O)(=O)[O-]	none
O=c1ccc2cc(S(=O)(=O)NCc3ccc(Cl)cc3)ccc2[nH]1	POLB inh 11µM, POLK inh inconclusive, Pol iota inh inconclusive (no result: WRN inhibitor)
CC(=O)NN1C(=O)/C(=C\c2ccc(O)cc2)SC1=S	Pol iota inh inconclusive
CCOc1cc(C(=O)OCC(=O)NCc2ccco2)cc(OCC)c1OCC	POLB inh 18µM, POLK inh inconclusive, POLH inh inconclusive, Pol iota inh inconclusive
Cc1ccc(SCc2cc(=O)n3ccsc3n2)c(C)c1	POLB inh 28µM (no result: WRN inhibitor, FEN1 inh, POLK inh, POLH inh, Pol iota inh)
O=C(N/N=C\c1cccnc1)c1cc(-c2ccc(Cl)s2)[nH]n1	WRN inhibitor inconclusive, POLB inh 14µM, FEN1 inh inconclusive, POLH inh inconclusive, Pol iota inh inconclusive
COc1ccccc1CNc1nc2c(S(=O)(=O)c3ccccc3)nnn2c2ccc(Cl)cc12	none (no result: WRN inhibitor)
N#C/C(=N\Nc1cccc([N+](=O)[O-])c1)C(=O)c1ccc(Br)cc1	WRN inhibitor inconclusive, POLH inh 79.4µM, Pol iota inh inconclusive
COc1ccccc1S(=O)(=O)N1CCN(c2nc(-c3cccs3)nc3ccccc23)CC1	none (no result: WRN inhibitor, POLB inh, POLH inh)
COc1cc(OC)cc(C(=O)OCC(=O)NCc2ccco2)c1	POLH inh inconclusive, Pol iota inh 45µM (no result: POLB inh)
Cc1ccccc1NC(=O)CSc1nc(-c2cccs2)nc2cc(=O)[nH]n12	POLB inh inconclusive, POLK inh inconclusive, Pol iota inh 89.1µM (no result: WRN inhibitor)
COc1ccc(C2Nc3ccccc3C(=O)N2c2ccccc2F)cc1COc1ccc(NC(C)=O)cc1 (configuration not stated)	none (no result: WRN inhibitor, POLB inh, POLH inh)
C#CCOc1ccc(C2C(C(=O)OC)=C(C)NC3=C2C(=O)c2ccccc23)cc1OCC (configuration not stated)	none (no result: WRN inhibitor)
Cc1ccc([N+](=O)[O-])cc1-c1ccc(/C=C(\C#N)c2[nH]nc(N)c2C#N)o1	WRN inhibitor inconclusive, POLB inh 6.3µM, FEN1 inh inconclusive, POLK inh inconclusive, POLH inh inconclusive, Pol iota inh 56µM
O=C(CSc1nnc(SCc2ccccc2)s1)N/N=C/c1ccc(C(=O)O)cc1	none
CCOc1ccc(CNCc2c(C(=O)O)n(Cc3ccc(OC)cc3)c3ccccc23)cc1	none (no result: WRN inhibitor)
CC(=O)NC(Cc1c[nH]c2ccccc12)C(=O)NCc1ccco1 (configuration not stated)	none
O=c1cc(-c2cccc(O)c2)oc2c(O)c(O)ccc12	POLK inh 2.82µM (no result: WRN inhibitor, POLB inh, FEN1 inh, POLH inh, Pol iota inh)
Cn1c(=O)c(-c2cc(F)cc(F)c2)nc2cnc(N3CCNCC3)nc21	none (no result: WRN inhibitor, POLB inh, FEN1 inh, POLH inh, Pol iota inh)
